Measured values reported in the supplement of paper PMC10849652.
About 8,800 targets were measured; listed, in parts, are those with a hit and a random draw of the rest. About 0.5% of all pairs of compound and target were hits. Values without a mark were called inactive.

Columns and labels:
Test in all cases: log2 fold change, soluble protein after heating vs DMSO (PISA); higher = thermal stabilisation; K562 lysate, 10 uM; active = over 0.2 and 3.5 SD of the protein, either way, in both replicates (recomputed)
ibrutinib = compound: C=CC(=O)N1CCC[C@@H](n2nc(-c3ccc(Oc4ccccc4)cc3)c3c(N)ncnc32)C1 [ibrutinib]
In short: (§1)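 Quantification was by TMTpro 16plex LC-MS/MS with equalised channel sums, applied to the supernatant after 21,000xg for 90 min. Samples were crude K562 extract at 1 mg/mL protein in PBS pH 7.4 with 1 mM MgCl2, treated with 10 μM compound for 30 min, heated for 3 min across 48°C-58°C, pooled and brought to 0.5% NP-40 at 4°C. Values are log-two fold changes in thermal stability relative to solvent controls, from duplicates.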

[1] = compound: CC(=O)c1cnc2ccc(-c3cc(Cl)c(O)c(Cl)c3)nc2c1N[C@H]1CC[C@H](CN(C)C)CC1
In short: as §1

ralimetinib = compound: CC(C)(C)Cn1c(N)nc2ccc(-c3[nH]c(C(C)(C)C)nc3-c3ccc(F)cc3)nc21 [ralimetinib]
In short: as §1

[2] = compound: CC(C)(O)CC(=O)NCCn1ccc2ncnc(Nc3ccc(Oc4cccc(C(F)(F)F)c4)c(Cl)c3)c21
In short: as §1

[3] = compound: CC(C)C1=C2N=C(C=C(N2N=C1)NCC3=CC=CC=C3)NCCCCCCN
In short: as §1

[4] = compound: CC1=C(C(CC(=O)N1)C2=CC=C(C=C2)C(F)(F)F)C(=O)NC3=C(C=C4C(=C3)C=NN4)F
In short: as §1

[5] = compound: CC1=C(C2=C(C=C1)C(=O)C3=CC=CC=C3N2CCCN)C
In short: as §1

[6] = compound: CC1=C(C=C(C=C1)NC(=O)C2=CC(=CC=C2)C(C)(C)C#N)NC3=CC4=C(C=C3)N=CN(C4=O)C
In short: as §1

[7] = compound: CC1=C(C=C(C=C1)NC(=O)C2=CC(=CC=C2)N(C)C)NC(=O)C3=CC=C(C=C3)O
In short: as §1

[8] = compound: CC1=CC=C(C=C1)SC2=C3C=C(SC3=CN=C2)C(=O)N
In short: as §1

vemurafenib = compound: CCCS(=O)(=O)Nc1ccc(F)c(C(=O)c2c[nH]c3ncc(-c4ccc(Cl)cc4)cc23)c1F [vemurafenib]
In short: as §1

[9] = compound: CCCS(=O)(=O)Nc1ccc(F)c(C(=O)c2c[nH]c3ncc(Cl)cc23)c1F
In short: as §1

barasertib = compound: CCN(CCCOc1ccc2c(Nc3cc(CC(=O)Nc4cccc(F)c4)[nH]n3)ncnc2c1)CCOP(=O)(O)O [barasertib]
In short: as §1

[10] = compound: CC[C@@H]1C(=O)N(C)c2cnc(Nc3ccc(C(=O)NC4CCN(C)CC4)cc3OC)nc2N1C1CCCC1
In short: as §1

volasertib = compound: CC[C@@H]1C(=O)N(C)c2cnc(Nc3ccc(C(=O)N[C@H]4CC[C@H](N5CCN(CC6CC6)CC5)CC4)cc3OC)nc2N1C(C)C [volasertib]
In short: as §1

[11] = compound: CCn1c(C(=O)N(C2CC2)C2CC2)cc2c3c(ncn3C)c(Nc3cc(C)n(C)n3)nc21
In short: as §1

[12] = compound: CCn1cc(-c2ccnc3[nH]c(-c4cccc(CN(C)C)c4)cc23)c(-c2ccc(NC(=O)N(C)C)cc2)n1
In short: as §1

[13] = compound: CN1CCC(CNc2ccc3ncc(-c4cccc(OC(F)(F)F)c4)n3n2)CC1
In short: as §1

saracatinib = compound: CN1CCN(CCOc2cc(OC3CCOCC3)c3c(Nc4c(Cl)ccc5c4OCO5)ncnc3c2)CC1 [saracatinib]
In short: as §1

sotrastaurin = compound: CN1CCN(c2nc(C3=C(c4c[nH]c5ccccc45)C(=O)NC3=O)c3ccccc3n2)CC1 [sotrastaurin]
In short: as §1

Chain of UniProt P41440 (P41440 whole entry, looked up): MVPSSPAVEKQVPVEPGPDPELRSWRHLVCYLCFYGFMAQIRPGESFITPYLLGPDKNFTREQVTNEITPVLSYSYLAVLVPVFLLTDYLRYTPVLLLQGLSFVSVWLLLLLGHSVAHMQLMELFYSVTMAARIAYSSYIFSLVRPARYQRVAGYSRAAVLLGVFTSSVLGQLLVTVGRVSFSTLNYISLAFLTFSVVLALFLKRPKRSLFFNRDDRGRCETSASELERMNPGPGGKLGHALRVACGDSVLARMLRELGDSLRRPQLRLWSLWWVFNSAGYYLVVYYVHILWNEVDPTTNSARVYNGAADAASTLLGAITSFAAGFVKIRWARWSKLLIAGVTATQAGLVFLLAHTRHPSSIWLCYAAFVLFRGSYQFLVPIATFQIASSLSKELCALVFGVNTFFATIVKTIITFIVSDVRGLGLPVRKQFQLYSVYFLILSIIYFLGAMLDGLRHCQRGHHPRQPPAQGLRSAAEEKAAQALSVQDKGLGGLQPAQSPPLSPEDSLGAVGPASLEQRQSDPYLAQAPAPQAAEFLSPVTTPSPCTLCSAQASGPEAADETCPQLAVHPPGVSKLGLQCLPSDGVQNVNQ
Chain of UniProt P53985 (P53985 whole entry, looked up): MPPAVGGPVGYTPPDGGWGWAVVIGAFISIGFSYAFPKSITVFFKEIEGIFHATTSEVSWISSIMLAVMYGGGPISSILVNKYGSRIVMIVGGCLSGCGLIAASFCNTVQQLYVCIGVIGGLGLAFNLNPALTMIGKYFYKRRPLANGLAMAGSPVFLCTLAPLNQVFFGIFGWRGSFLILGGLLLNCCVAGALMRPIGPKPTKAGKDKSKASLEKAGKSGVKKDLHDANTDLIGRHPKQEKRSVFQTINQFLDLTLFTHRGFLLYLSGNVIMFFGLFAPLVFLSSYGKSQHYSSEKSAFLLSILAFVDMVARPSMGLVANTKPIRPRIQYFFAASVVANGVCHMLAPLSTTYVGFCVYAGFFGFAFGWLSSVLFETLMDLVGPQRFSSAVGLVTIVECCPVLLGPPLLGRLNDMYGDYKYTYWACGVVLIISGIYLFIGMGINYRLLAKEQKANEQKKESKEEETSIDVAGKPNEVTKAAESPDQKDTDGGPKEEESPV
Chain of UniProt Q86XK3 (Q86XK3 whole entry, looked up): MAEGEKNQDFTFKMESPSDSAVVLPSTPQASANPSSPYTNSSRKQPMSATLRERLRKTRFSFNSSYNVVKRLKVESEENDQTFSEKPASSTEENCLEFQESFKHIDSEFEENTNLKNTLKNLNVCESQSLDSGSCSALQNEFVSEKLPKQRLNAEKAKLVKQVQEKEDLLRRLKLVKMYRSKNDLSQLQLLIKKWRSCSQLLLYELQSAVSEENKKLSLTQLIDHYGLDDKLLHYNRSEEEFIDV
Chain of UniProt P53814 (P53814 whole entry, looked up): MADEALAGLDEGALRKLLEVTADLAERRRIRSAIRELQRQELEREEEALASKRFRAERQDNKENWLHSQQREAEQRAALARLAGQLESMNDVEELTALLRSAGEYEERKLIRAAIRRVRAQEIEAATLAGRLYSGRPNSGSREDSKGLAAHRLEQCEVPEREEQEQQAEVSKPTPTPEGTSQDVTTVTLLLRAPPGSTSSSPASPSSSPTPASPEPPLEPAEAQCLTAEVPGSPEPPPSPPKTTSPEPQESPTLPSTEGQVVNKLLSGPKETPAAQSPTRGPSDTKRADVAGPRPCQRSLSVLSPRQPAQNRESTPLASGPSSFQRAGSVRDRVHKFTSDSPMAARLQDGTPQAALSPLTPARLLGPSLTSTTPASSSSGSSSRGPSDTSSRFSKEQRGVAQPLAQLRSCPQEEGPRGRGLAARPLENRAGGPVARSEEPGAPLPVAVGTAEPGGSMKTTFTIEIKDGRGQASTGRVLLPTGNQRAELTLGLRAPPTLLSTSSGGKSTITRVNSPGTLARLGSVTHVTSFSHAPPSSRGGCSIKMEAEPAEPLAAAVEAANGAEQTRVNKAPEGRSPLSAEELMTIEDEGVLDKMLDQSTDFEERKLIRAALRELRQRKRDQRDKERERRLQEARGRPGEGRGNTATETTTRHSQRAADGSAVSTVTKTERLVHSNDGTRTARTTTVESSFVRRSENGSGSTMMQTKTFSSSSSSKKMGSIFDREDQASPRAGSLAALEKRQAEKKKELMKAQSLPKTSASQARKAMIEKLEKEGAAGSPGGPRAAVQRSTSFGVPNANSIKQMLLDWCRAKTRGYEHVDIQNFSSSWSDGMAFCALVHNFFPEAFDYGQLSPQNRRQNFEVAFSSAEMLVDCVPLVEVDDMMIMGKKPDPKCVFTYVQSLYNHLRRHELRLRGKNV
Chain of UniProt Q9UNE7 (Q9UNE7 whole entry, looked up): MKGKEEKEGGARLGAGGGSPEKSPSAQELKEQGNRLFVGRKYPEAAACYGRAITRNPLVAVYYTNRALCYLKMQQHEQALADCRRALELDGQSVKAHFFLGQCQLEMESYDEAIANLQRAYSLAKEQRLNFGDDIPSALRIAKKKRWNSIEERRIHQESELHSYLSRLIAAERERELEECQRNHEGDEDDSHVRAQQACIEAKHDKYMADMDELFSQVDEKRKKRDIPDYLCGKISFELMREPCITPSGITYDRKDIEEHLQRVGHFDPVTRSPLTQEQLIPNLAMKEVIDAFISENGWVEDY
Chain of UniProt Q6KCM7 (Q6KCM7 whole entry, looked up): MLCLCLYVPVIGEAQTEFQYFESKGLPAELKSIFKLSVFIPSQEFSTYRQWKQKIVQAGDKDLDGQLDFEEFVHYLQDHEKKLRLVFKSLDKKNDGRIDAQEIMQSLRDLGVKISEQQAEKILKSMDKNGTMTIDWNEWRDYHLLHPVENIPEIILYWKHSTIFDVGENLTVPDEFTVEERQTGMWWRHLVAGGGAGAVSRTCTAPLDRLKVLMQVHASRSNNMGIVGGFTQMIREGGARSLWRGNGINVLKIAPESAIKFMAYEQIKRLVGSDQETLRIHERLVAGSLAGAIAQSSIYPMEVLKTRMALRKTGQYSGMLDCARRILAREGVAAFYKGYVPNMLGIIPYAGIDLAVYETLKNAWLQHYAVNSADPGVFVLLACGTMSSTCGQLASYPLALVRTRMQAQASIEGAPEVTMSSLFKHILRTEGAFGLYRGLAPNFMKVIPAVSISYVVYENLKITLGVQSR
Chain of UniProt Q6NXT6 (Q6NXT6 whole entry, looked up): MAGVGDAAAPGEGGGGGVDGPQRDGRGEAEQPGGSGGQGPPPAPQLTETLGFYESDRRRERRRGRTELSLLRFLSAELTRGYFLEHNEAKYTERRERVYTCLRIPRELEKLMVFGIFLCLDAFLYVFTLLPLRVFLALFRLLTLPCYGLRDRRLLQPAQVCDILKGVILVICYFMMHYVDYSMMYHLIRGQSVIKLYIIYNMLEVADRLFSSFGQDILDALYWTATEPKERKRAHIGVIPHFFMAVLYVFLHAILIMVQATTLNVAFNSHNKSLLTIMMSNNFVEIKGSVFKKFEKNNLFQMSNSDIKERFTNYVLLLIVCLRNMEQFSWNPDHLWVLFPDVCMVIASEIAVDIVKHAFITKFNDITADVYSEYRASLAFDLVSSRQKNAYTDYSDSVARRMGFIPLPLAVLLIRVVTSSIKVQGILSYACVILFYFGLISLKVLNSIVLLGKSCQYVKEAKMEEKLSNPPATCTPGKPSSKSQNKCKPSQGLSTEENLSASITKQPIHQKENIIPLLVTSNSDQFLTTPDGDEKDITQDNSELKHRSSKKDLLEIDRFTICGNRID
Chain of UniProt Q8IX90 (Q8IX90 whole entry, looked up): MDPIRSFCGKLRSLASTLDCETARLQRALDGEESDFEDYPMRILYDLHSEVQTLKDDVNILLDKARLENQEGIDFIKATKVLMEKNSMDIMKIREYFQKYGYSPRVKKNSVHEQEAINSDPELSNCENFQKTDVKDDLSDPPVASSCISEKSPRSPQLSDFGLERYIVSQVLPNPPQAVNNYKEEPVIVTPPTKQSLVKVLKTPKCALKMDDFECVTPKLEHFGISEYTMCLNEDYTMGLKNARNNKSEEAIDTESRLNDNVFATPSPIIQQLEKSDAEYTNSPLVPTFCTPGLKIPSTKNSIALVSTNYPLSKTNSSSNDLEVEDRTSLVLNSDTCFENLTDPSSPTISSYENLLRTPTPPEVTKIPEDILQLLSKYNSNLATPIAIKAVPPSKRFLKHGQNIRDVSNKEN
Chain of UniProt P62306 (P62306 whole entry, looked up): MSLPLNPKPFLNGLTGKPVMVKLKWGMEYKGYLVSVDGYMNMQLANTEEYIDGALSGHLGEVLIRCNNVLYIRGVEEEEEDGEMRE
Chain of UniProt Q8NEM2 (Q8NEM2 whole entry, looked up): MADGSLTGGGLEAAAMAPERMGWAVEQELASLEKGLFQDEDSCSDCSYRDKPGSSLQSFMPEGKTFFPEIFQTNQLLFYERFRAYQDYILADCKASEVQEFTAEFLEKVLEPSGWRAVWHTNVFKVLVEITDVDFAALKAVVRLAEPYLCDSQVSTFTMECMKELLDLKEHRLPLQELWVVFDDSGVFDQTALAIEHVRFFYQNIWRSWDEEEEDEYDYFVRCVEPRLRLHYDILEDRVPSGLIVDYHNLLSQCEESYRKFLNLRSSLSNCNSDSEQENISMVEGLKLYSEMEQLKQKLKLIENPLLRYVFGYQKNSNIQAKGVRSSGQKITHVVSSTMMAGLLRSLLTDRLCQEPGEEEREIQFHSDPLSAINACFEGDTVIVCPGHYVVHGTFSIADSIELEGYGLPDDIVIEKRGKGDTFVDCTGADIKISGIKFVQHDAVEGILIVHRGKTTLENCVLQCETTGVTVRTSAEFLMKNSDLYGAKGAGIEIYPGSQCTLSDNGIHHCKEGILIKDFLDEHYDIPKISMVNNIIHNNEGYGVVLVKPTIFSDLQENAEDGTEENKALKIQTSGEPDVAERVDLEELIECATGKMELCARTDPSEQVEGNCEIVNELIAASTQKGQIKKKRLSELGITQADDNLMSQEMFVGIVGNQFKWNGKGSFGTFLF
Chain of UniProt Q96KF7 (Q96KF7 whole entry, looked up): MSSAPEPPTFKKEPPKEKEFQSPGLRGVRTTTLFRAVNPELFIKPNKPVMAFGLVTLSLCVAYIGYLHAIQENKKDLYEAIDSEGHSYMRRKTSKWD

Target	log2 fold change (ibrutinib)	log2 fold change [1]	log2 fold change (ralimetinib)	log2 fold change [2]	log2 fold change [3]	log2 fold change [4]	log2 fold change [5]	log2 fold change [6]	log2 fold change [7]	log2 fold change [8]	log2 fold change (vemurafenib)	log2 fold change [9]	log2 fold change (barasertib)	log2 fold change [10]	log2 fold change (volasertib)	log2 fold change [11]	log2 fold change [12]	log2 fold change [13]	log2 fold change (saracatinib)	log2 fold change (sotrastaurin)
SMG6 (UniProt Q86US8)	0.071	-0.061	0.034	-0.016	0.012	0.074	0.006	0.004	0.047	0.059	0.12	-0.006	0.014	-0.139	-0.031	0.038	-0.16	0.141	0.036	0.098
SFR1 isoform 2 (UniProt Q86XK3)	0.023	-0.006	0.003	-0.012	-0.005	-0.006	0.041	0.026	0.06	0.016	-0.031	-0.037	0.024	0.028	0.022	0.013	-0.087	-0.119	-0.04	0.085
STUB1 (UniProt Q9UNE7)	0.015	0.011	0.005	0	-0.018	0.023	0.032	-0.012	-0.001	-0.019	0.01	0.02	-0.007	-0.072	-0.051	0.018	-0.015	-0.03	0.006	0.004
SMAD2 (UniProt Q15796)	0.041	-0.014	0.025	0.012	0.005	-0.061	-0.014	0.054	0.029	0.017	-0.027	0.074	0.03	-0.031	-0.006	-0.027	0.025	-0.003	0.017	-0.002
SRSF7 (UniProt Q16629)	-0.114	-0.071	0.074	-0.004	0	-0.005	-0.023	-0.037	0.02	-0.079	0.012	0.03	-0.057	-0.007	0.012	0.017	-0.034	0.193	-0.008	0.028
SNRPF (UniProt P62306)	-0.027	-0.013	-0.024	-0.072	-0.004	0.015	-0.137	0.018	0.028	-0.082	0.023	0.002	0.045	0.067	0.032	-0.051	-0.35 (active)	0.24	-0.044	0.042
SHCBP1 (UniProt Q8NEM2)	-0.04	0.023	0.026	0.031	0.012	0.009	0.002	-0.008	0.056	-0.041	-0.016	0.003	0.041	-0.041	-0.044	0.027	-0.091	0.022	0.027	0.019
SMIM8 (UniProt Q96KF7)	0.073	-0.02	0.059	-0.136	-0.095	-0.025	-0.128	0.038	0.053	-0.006	0.037	0.048	0.088	-0.003	0.012	0.057	-0.382 (active)	0.177	-0.071	-0.027
STOML2 (UniProt Q9UJZ1)	0.017	-0.012	-0.015	-0.028	0.033	-0.025	-0.04	0	0.002	-0.006	0.026	0.009	0.115	0.043	0.033	-0.015	0.111	-0.047	-0.01	-0.002
SLC19A1 (UniProt P41440)	0.049	0.013	-0.004	-0.054	-0.019	0.019	-0.044	0.009	0.004	-0.003	0.028	-0.005	0.059	0.014	0.047	-0.036	-0.203	0.165	0.019	0.025
SMTN isoform 6 (UniProt P53814)	-0.03	-0.072	-0.02	-0.004	-0.009	0.074	-0.013	0.054	0.05	0.135	0.021	0.061	0.018	-0.007	-0.078	-0.026	-0.036	-0.006	0.013	-0.051
SKA3 (UniProt Q8IX90)	0.001	-0.032	-0.021	-0.038	0.007	0.027	-0.011	0.027	0.025	-0.046	0.047	0.011	-0.062	0.016	0.007	-0.018	-0.027	0.023	0.017	0.028
TAPT1 (UniProt Q6NXT6)	0.071	0.012	-0.029	-0.07	0.004	-0.019	-0.014	0.09	-0.004	-0.027	0.031	0.043	-0.039	0.024	0.028	-0.026	-0.229 (active)	0.106	-0.014	-0.002
SLC39A11 (UniProt Q8N1S5)	-0.065	-0.008	-0.136	-0.042	-0.023	0.051	0.16	-0.074	-0.089	0.001	-0.082	0.073	-0.126	0.067	0.011	0.028	-0.043	0.147	-0.108	-0.009
SLC25A25 isoform 3 (UniProt Q6KCM7)	-0.015	-0.028	0.011	0.021	0.018	0.022	-0.036	0.017	-0.012	0.034	-0.011	-0.012	0.004	0.012	0.03	0.007	-0.012	-0.053	0.016	-0.016
SLC16A1 (UniProt P53985)	-0.023	0.002	0.015	0.015	0.003	-0.039	-0.03	0.042	0	-0.006	0.026	-0.015	-0.051	0.07	0.043	-0.034	-0.419 (active)	0.256 (active)	-0.003	0.02
